Laboratory results as given in the supplement of paper PMC7411054.
Counter-ions that a name gives are not always drawn. Unmarked numbers belong to inactive results.

The molecules below were run on A549-TUBA1B-RELA (assay: phenotypically active (imaging signature differs from DMSO and reproducible) at any of 0.3-9 uM (binary (1 = active, 0 = inactive)); higher = active). Settings: treatment time: 24 h.
Method in brief: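 After 24 h at 0.3, 1, 3 or 9 µM, with four wells per treatment, fifteen gene-edited A549, HepG2 and WPMY1 reporter lines carrying BFP, GFP and RFP/FusionRed were imaged live. Each well's live-cell features were expressed relative to solvent control wells. Deviation required ≥3 of 4 wells past the 95th percentile of control Euclidean distances, and reproducibility a median replicate Pearson correlation over the 95th percentile of non-replicates. Phenotypic activity rested on both.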

SMILES | phenotypically active
Cc1sc2c(c1C)C(c1ccc(Cl)cc1)=N[C@@H](CC(=O)OC(C)(C)C)c1nnc(C)n1-2 | 1 (active)
CN1C[C@H](C(=O)N[C@]2(C)O[C@@]3(O)[C@@H]4CCCN4C(=O)[C@H](Cc4ccccc4)N3C2=O)C[C@@H]2c3cccc4[nH]cc(c34)C[C@H]21.CN1C[C@H](C(=O)N[C@]2(C)O[C@@]3(O)[C@@H]4CCCN4C(=O)[C@H](Cc4ccccc4)N3C2=O)C[C@@H]2c3cccc4[nH]cc(c34)C[C@H]21 [dihydroergotamine] | 1 (active)
C[C@@]12C(=O)OC(=O)[C@]1(C)[C@H]1CC[C@@H]2O1 [Cantharidin] | 0
COc1cc2c(c(OC)c1OC)-c1ccc(OC)c(=O)cc1[C@@H](NC(C)=O)CC2 [colchicine] | 1 (active)
CC(C)(O)[C@H]1O[C@H]2CC[C@@]3(C)[C@@](O)(CC[C@H]4Cc5c([nH]c6ccccc56)[C@@]43C)C2=CC1=O [paxilline] | 0
N#CC(C#N)=NNc1cccc(Cl)c1 | 1 (active)
Cc1c(C(=O)Nc2cccc(C(F)(F)F)c2)cc(-c2ccccc2)n1CCCN1CCOCC1 | 0
CCN1CCN(C(=O)Cc2ccc(Nc3ncc(F)c(Nc4ccc(C(=O)Nc5ccccc5Cl)cc4)n3)cc2)CC1 | 1 (active)
CC(C)(C)c1cc(C=C(C#N)C#N)cc(Br)c1O | 0
O=C(NCCN1CCC2(CC1)C(=O)NCN2c1cccc(F)c1)c1ccc(F)c(F)c1 [ML 298 hydrochloride] | 1 (active)
CC(C)(N)Cc1ccccc1 [phentermine] | 0
